# Assay outcomes (PubChem)
# Sampled rows, rich in hits. Any-hit rate of the full collection: about 1.3%.
# S1P3 antagonist: antagonists of human S1P3 receptor; Q99500; CHO S1P3 NFAT-BLA reporter, FRET fluorescence, antagonist mode; inhibition, % at 4.98 µM; hit rate 0.27% among 170,000;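 active = inhibition above the plate cutoff, the mean inhibition of test wells on that plate plus 3 SD, cut at about 28% in these data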;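 note: cells challenged with S1P at its EC80 of 0.8 µM; blue over green emission ratio from cleaved BLA substrate after 4 h stimulation; 0% = S1P-stimulated wells and 100% = unstimulated DMSO-only wells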
# S1P4 antag: blocks the human S1P4 receptor; hit rate 0.26% among 220,000; S1P4-expressing cells, antagonist mode, reporter read-out; inhibition, % at 4.98 µM; O95977; in the data active = inhibition above about 29%;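 note: 0% = wells stimulated with agonist and 100% = vehicle wells without agonist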
# Calpain2 inh: inhibitors of pig calpain II. hit rate 0.37% among 220,000. AID 1236. inhibition, % at 16 µM. purified calpain II, fluorogenic peptide substrate, 30 min;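 active = inhibition above about 50%, limit read from the data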
# S1P4 ag: human S1P4 receptor agonism; AID 1509; S1P4-expressing cell line, agonist reporter assay; hit rate 0.35% among 220,000; activation, % at 4.98 µM; in the data active = activation above about 11%;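 note: 0% = DMSO vehicle and 100% = reference agonist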
# PERK inhibitor: human PERK inhibition, primary cell-based screen; Q9NZJ5; hit rate 0.17% among 220,000; CHO PERK-DD fusion, SEAP luminescence translation reporter; inhibition, % at 5.6 µM;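 active = inhibition above the mean inhibition of all tested compounds plus 3 SD, set separately per screening campaign, cut at about 2.9% in these data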;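 note: PERK kinase domain activated by AP20187 dimerizer at 100 nM; 0% = DMSO with dimerizer and 100% = rapamycin at 8.4 µM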
# Target sequence (Q9NZJ5 whole entry, looked up, the tested form may be a part): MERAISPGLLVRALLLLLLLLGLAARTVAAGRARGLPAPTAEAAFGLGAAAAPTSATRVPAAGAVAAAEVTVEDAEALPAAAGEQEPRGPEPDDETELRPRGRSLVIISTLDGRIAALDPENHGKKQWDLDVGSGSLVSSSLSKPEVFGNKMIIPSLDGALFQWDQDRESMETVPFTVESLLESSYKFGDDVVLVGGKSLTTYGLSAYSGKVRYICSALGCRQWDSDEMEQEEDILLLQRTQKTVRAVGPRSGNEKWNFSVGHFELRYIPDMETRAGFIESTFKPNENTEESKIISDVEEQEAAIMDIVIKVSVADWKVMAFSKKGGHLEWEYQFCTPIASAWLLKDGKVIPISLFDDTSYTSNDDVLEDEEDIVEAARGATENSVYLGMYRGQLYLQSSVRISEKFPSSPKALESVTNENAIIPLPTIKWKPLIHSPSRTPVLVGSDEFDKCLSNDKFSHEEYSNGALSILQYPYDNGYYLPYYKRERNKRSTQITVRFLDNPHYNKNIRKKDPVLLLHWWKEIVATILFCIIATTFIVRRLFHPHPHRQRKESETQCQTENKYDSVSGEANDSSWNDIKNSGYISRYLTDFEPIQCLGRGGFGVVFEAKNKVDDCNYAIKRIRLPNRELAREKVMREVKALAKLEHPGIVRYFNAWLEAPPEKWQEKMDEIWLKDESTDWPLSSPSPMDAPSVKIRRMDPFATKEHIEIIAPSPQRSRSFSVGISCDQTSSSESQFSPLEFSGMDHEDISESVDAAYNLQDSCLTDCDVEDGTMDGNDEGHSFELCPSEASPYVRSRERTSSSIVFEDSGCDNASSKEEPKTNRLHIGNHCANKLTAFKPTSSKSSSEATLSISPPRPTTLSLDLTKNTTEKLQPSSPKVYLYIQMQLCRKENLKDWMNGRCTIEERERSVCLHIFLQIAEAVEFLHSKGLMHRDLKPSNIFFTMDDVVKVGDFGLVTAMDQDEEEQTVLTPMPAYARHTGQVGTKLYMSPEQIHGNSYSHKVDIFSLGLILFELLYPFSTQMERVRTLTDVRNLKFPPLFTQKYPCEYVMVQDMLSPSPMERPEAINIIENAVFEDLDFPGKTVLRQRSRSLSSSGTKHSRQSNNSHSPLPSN
# Starred values were filed as active, the others as inactive; . = no result given.
SMILES,S1P3 antagonist,S1P4 antag,Calpain2 inh,S1P4 ag,PERK inhibitor
Cc1ccc(C(=O)Oc2cccc(-n3cnnn3)c2)cc1,0,-4,62*,1,1
O=C(/C(=C\c1ccccc1)c1nc2ccccc2[nH]1)c1ccc(Cl)cc1,6,-7,-83,1,0
O=C(NCc1cccnc1)c1ccc([N+](=O)[O-])o1,4,3,7,1,0
COc1cnc(SCc2c(Cl)cccc2Cl)nc1Cl,.,19,51*,-2,-1
O=C(CN1c2ccccc2Sc2ccccc21)NNC(=O)Nc1cccc(Cl)c1,-1,-5,-10,2,-1
Cc1ccc(S(=O)(=O)n2nccc2-c2c(-c3ccc(Cl)cc3)noc2C)cc1,6,1,4,0,1
CC1(C)CC(/C=C/c2ccccc2)=Nc2ccccc2N1,-6,3,7,1,0
COc1ccc(-c2nn(-c3ccccc3)cc2C(=O)O)cc1,-27,-2,9,2,3.2*
CCCN(CCC)C(=O)CC(c1ccccc1)c1cc(Br)ccc1O (stereo not drawn),.,-3,74*,-2,0
COc1cc(/C=C(\C#N)C(=O)Nc2ccc3c(c2)OCCO3)ccc1O,-5,-4,8,0,-1
CC(C)(C)NS(=O)(=O)c1cccc2nsnc12,.,-1,.,1,3.7*
CSc1nc(Oc2ccccc2)c2sccc2n1,.,2,54*,-3,1
CC(C)(C)c1ccc(NC(=O)Nc2ccc(F)cc2)cc1,10,-5,9,2,0
COc1ccc(S(=O)(=O)N2CCN(C)CC2)cc1C,56*,-15,-41,-3,1
CCN(CC)C(=O)C(=O)N/N=C/c1cccs1,.,-17,-2,0,3.1*
Cc1nnc(N/N=C/c2ccco2)n1N,-4,5,-32,-1,0
CCOc1ccccc1Cn1c(=O)sc2ccccc21,-10,0,51*,1,2
CCOC(=O)CSc1nc(C(C)C)nc2sc(C)c(C)c12,-18,24,54*,1,0
COc1ccc(C)cc1N1C(=N)/C(=C2/Nc3ccccc3S2)C(c2ccccc2)C1=O (stereo not drawn),8,-4,-30,-1,0
Cc1cc(C(=O)CN(Cc2ccc(F)cc2)S(=O)(=O)c2ccc3c(c2)OCCO3)c(C)n1C,9,-17,58*,2,-1
Cc1cc(OCC(=O)Nc2ccncc2)ccc1[N+](=O)[O-],4,0,-19,2,0
COC(=O)c1cc(NC(=O)c2ccc(OC)cc2)c(=O)oc1C,-6,3,-12,0,0
COc1ccc2c(c1)NC(c1ccc(N(C)C)cc1)c1cccn1-2 (stereo not drawn),2,14,-13,2,-1
Cc1onc(-c2c(Cl)cccc2Cl)c1C(=O)ONC(=O)c1cc(C(F)(F)F)cc(C(F)(F)F)c1,2,-15,23,-2,3.0*
COC(=O)C(NC(C)=O)(Nc1ccc(C)cn1)C(F)(F)F (stereo not drawn),0,1,14,1,3.4*
SMILES,S1P3 antagonist,S1P4 antag,Calpain2 inh,S1P4 ag,PERK inhibitor
COc1ccc(Cn2cnc([N+](=O)[O-])c2)cc1[N+](=O)[O-],-14,-7,-3,0,3.1*
CC(=O)Nc1ccccc1C(=O)C(=O)Nc1cccc(C(=O)NCC2CCCO2)c1 (stereo not drawn),2,-2,93*,0,0
C=CCNC(=S)NN=C1CCCCCCC1,-6,1,13,-2,1
Cc1ccccc1C(C(=O)NC1CCCCC1)N(C(=O)c1ccccn1)c1cccnc1 (stereo not drawn),2,2,-10,7,-1
CCOC(=O)/C(C#N)=C/c1c(Oc2cccc(C)c2)nc2c(C)cccn2c1=O,-17,-15,6,0,1
O=C(c1ccc(Br)o1)N1CCN(c2ccc(F)cc2)CC1,11,6,15,0,-1
COc1ccc(C(=O)NCC(C)(C)SCc2c(C)cc(C)cc2C)cc1,.,-8,56*,-1,0
O=C(Nc1cccnc1)c1cccs1,-46,-7,64*,2,1
Cc1ccc2c(c1)N(CC(=O)OC(CC(C)C)C(=O)NC1CCCC1)C(=O)CO2 (stereo not drawn),90*,3,-23,0,-1
Cc1cc(C)c2cc(C#N)c(NCCOC(=O)c3ccccc3C)nc2c1,.,-3,-46,-1,3.2*
O=C(Oc1cccc(-n2cnnn2)c1)c1ccco1,.,16,-11,2,0
COc1ccc(C2C(C(=O)Nc3cc(OC)c(OC)c(OC)c3)c3ccccc3C(=O)N2C)cc1OC (stereo not drawn),11,-11,-43,1,1
O=c1[nH][nH]c(-c2ccccc2)c1C=Nc1ccc(Cl)cc1,.,11,12,1,1
Cc1cc(NS(=O)(=O)c2ccc(NC(=S)NC(=O)c3ccc(C(C)(C)C)cc3)cc2)no1,-26,-21,63*,-2,2
CN(C)S(=O)(=O)c1ccc2c(c1)nc(CCC(=O)NCC1CCCCC1)n2C,-3,-1,-17,-2,1
Cc1ccc(C)c(C(=O)CN2C(=O)CCC2=O)c1,75*,8,-36,0,1
CCOC(=O)C1CCCN(C(=O)Nc2c(-c3ccccc3)noc2C)C1 (stereo not drawn),-12,1,-8,0,0
CN=c1scc(C)n1/N=C/c1cc(Br)c(O)c(OC)c1,9,1,-58,2,0
COCCN(CCOC)S(=O)(=O)c1ccc(C(=O)Nc2ccc([N+](=O)[O-])cc2OC)cc1,-7,-9,16,-1,1
CCOC(=O)c1cnc(SCc2ccc(C)cc2)nc1N,.,-6,-16,0,0
O=C(Cc1cccs1)Nc1ccccc1NC(=O)Cc1cccs1,-30,-11,17,-2,0
O=C(O)c1cc(NN=Nc2cccc([N+](=O)[O-])c2)cc([N+](=O)[O-])c1,-15,-19,27,0,1
Cc1c(Cl)c([N+](=O)[O-])nn1Cc1ccc(C(=O)Nc2ccc(Cl)cn2)o1,-8,-17,20,0,-1
Clc1ccc2nc(-c3ccccn3)c(Nc3ccc4c(c3)OCO4)n2c1,15,-1,56*,0,0
FC(F)(F)c1nnc2n1N=C(c1cccs1)CS2,-25,-5,-23,0,1
Cc1ccc(N(C(=O)CNC(=O)c2ccco2)C(C(=O)NC2CCCC2)c2cccnc2)cc1C (stereo not drawn),11,-5,-15,0,0
CCOC(=O)c1nnn(-c2nonc2N)c1COc1cc(C)c(Cl)c(C)c1,58*,1,.,3,0
CN(Cc1cc(=O)n2ccsc2n1)c1ccccc1,-3,3,1,2,1
COc1ccc(-c2nc(NC(=O)C3=NN(c4cccc(C)c4)C(=O)CC3)sc2C)cc1,4,-7,-70,1,0
